Molecules are shown by their SMILES. About 79,000 compounds went through this panel and 15% of them were active in at least one assay; those are over-represented in the sample as a whole. A number with no mark means an inactive call. Active and inactive are the calls of the source. No stated cut-off is given here; in the data, active means growth inhibition above about 70%; inactive means the rest.

Assay [1] can be described thus: NCI Yeast Anticancer Drug Screen. Data for the rad50 strain (AID 155).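 Further: 0% = growth of vehicle-only cultures of the same strain.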 To be noted: S. cerevisiae rad50 strain growth inhibition; at 50.0 µM; hits give high values. In short, it runs like this: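 Relative growth inhibition (compound vs vehicle) was measured in yeast with a defined repair-gene alteration.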
A short description of assay [2]: NCI Yeast Anticancer Drug Screen. Data for the mec2-1 strain (AID 157). To be noted: S. cerevisiae mec2-1 strain, at 50.0 µM, hits give high values. In short, it runs like this:
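Readout is yeast growth inhibition, normalised to vehicle-treated controls, in the mec2-1 strain exposed to compound.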

Assay [3] can be described thus: NCI Yeast Anticancer Drug Screen. Data for the sgs1 mgt1 strain (AID 161).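 Further: 0% = growth of cultures given vehicle only.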 To be noted: S. cerevisiae sgs1 mgt1 strain, at 50.0 µM, hits give high values. In short, it runs like this:
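Compounds are added to genetically altered yeast, and growth is compared with cultures given vehicle alone to give percent inhibition.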

Assay [4] can be described thus: NCI Yeast Anticancer Drug Screen. Data for the cln2 rad14 strain (AID 165).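 Further: 0% = growth equal to vehicle treated cultures.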 To be noted: S. cerevisiae cln2 rad14 strain, at 50.0 µM, hits give high values. In short, it runs like this:
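Relative to vehicle controls, growth inhibition of compound-treated cln2 rad14 yeast was recorded.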

Assay [5] can be described thus: NCI Yeast Anticancer Drug Screen. Data for the bub3 strain (AID 167). To be noted: S. cerevisiae bub3 mutant strain, at 50.0 µM, hits give high values. In short, it runs like this: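 Screening used yeast with an engineered genetic alteration affecting cell cycle control. Compound-exposed cultures were compared with vehicle cultures, and reduced growth was taken as inhibition.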

The nature of assay [6]: NCI Yeast Anticancer Drug Screen. Data for the mlh1 rad18 strain (AID 175). To be noted: S. cerevisiae mlh1 rad18 strain growth inhibition; at 50.0 µM; hits give high values. In short, it runs like this: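 Test agents were incubated with a yeast strain of defined genotype (DNA damage repair defect). Inhibition of growth was derived by comparison with vehicle-exposed cultures.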

With `CN1CCC2(CC1)C(C#N)C(=O)NC(=O)C2C#N` (stereo unspecified), the growth inhibition in assay [1] was 19.8%; in assay [2], 3%; in assay [3], 11.7%; in assay [4], 22.9%; in assay [5], 9.05%; in assay [6] it was 7.75%.
`CC([Se])=Nc1ccc(Br)cc1`: the growth inhibition in assay [1] was 21.6%; in assay [2] it was 0.8%; in assay [3], -0.2%; in assay [4], -8.9%; in assay [5], -1.45%; in assay [6], 9.1%.
As for `O=P(Oc1ccccc1)(Oc1ccccc1)Oc1c(Cl)c(Cl)c(O)c(Cl)c1Cl`, the growth inhibition in assay [1] was 23.6%; in assay [2], 10%; in assay [3] it was 38.9%; in assay [4], 19.1%; in assay [5] it was -16.4%; in assay [6] it was 2.35%.
On to `COc1ccc2c(C3(O)CCNCC3)c[nH]c2c1`, for which the growth inhibition in assay [1] was 0.1%; in assay [2], -1.3%; in assay [3], -3.7%; in assay [4], 2.75%; in assay [5], -3.7%; in assay [6], 3.8%.
`O=S(=O)(Nc1ccc(-c2ccccc2)cc1)c1ccc([As](=O)(O)O)cc1`: the growth inhibition in assay [1] was 38.6%; in assay [2], 24.7%; in assay [3], 54.2%; in assay [4], -1.65%; in assay [5], 18.9%; in assay [6] it was 40%.
As to `O=[N+]([O-])/C=C\c1c[nH]c2ccc(OCc3ccccc3)cc12`, the growth inhibition is 52.5% in assay [1]; 30.8% in assay [2]; 53.4% in assay [3]; 45.4% in assay [4]; 55.5% in assay [5]; 40.9% in assay [6].
For the compound `N/C(=N/N=C/c1ccc(O)cc1)N[N+](=O)[O-]`, the growth inhibition in assay [1] was -2.4%; in assay [2], -29.6%; in assay [3], -14.3%; in assay [4] it was -31.5%; in assay [5], -6.75%; in assay [6], 9%.
Consider `COc1cc(O)c([N+](=O)[O-])cc1[N+](=O)[O-]`, for which the growth inhibition in assay [1] is -6.4%; in assay [2], 0.35%; in assay [3], -2.9%; in assay [4], 0%; in assay [5] it was 18.9%; in assay [6], 5.05%.
Take `NC(Cc1ccccc1)c1cccc2c1CCCC2` (stereo unspecified): the growth inhibition in assay [1] is 7.35%; in assay [2] it was -7.3%; in assay [3], -2.55%; in assay [4], -21.8%; in assay [5], 24.4%; in assay [6] it was 40.5%.
For the compound `CC(C)(C)[CH2][Sn]([Cl])([CH2]C(C)(C)C)[CH2]C(C)(C)C`, the growth inhibition in assay [1] is 99% (active); in assay [2] it was 99.3% (active); in assay [3] it was 21.8%; in assay [4], 99% (active); in assay [5], 99.2% (active); in assay [6], 99% (active).
Regarding `O=[N+]([O-])c1ccccc1CBr`, the growth inhibition is 52.8% in assay [1]; 34.5% in assay [2]; 57% in assay [3]; 34.9% in assay [4]; 33.5% in assay [5]; 42% in assay [6].
Turning to `CC[N+](CC)(CC)CC.[C-]#[O+].[C-]#[O+].[C-]#[O+].[Cr+4].[c-]1[c-][c-][cH-][c-]1`, the growth inhibition is 11.3% in assay [1]; 12.4% in assay [2]; 8.75% in assay [3]; -10.8% in assay [4]; 6.65% in assay [5]; -5.8% in assay [6].
`C/C(=N\N=C(N)N)C(CN(C)C)C(c1ccccc1)c1c(O)c2ccccc2oc1=O` (stereo unspecified): the growth inhibition in assay [1] was 25.6%; in assay [2], 23.4%; in assay [3] it was -4.45%; in assay [4], 13.8%; in assay [5], -1.5%; in assay [6], 16.8%.
`O=P1(Oc2ccccc2)N(CCCl)CCN1c1ccccc1` (stereo unspecified): the growth inhibition is -12.2% in assay [1]; -44.8% in assay [2]; 7.15% in assay [3]; 13.2% in assay [4]; 32.1% in assay [5]; -4.65% in assay [6].
`CCCCCCCCCCP(=O)(O)O`: the growth inhibition is -4.9% in assay [1]; -27.4% in assay [2]; -13.3% in assay [3]; -30.3% in assay [4]; -1.6% in assay [5]; -2.85% in assay [6].
`C/C=C\CC1(C/C=C/C)C(=O)NC(=O)NC1=O`: the growth inhibition was 2.25% in assay [1]; -7.45% in assay [2]; -5.05% in assay [3]; -17.6% in assay [4]; -8.9% in assay [5]; 1.25% in assay [6].
`CCOC(C(=O)O)(c1ccccc1)c1ccccc1`: the growth inhibition in assay [1] is -0.55%; in assay [2], 22.2%; in assay [3], 18.5%; in assay [4], -10.1%; in assay [5], 19.5%; in assay [6], 22.8%.
For `Clc1cccc(Cl)c1CBr`, the growth inhibition in assay [1] was 23.1%; in assay [2] it was -19.1%; in assay [3] it was 19.3%; in assay [4], 15.8%; in assay [5], 15.3%; in assay [6] it was 10.1%.
Take `Cc1nc2ccccc2c(=O)n1-c1ccccc1Br`: the growth inhibition was 7.35% in assay [1]; -13.7% in assay [2]; -6.7% in assay [3]; 12.4% in assay [4]; 10.2% in assay [5]; 2.2% in assay [6].
Regarding `c1cc[c]([Pb]([S]c2ccccn2)([c]2ccccc2)[c]2ccccc2)cc1`, the growth inhibition is 99.2% (active) in assay [1]; 99.1% (active) in assay [2]; 99.5% (active) in assay [3]; 99% (active) in assay [4]; 99% (active) in assay [5]; 99.2% (active) in assay [6].
As to `Nc1ccc(Cl)cc1.Nc1ccc(Cl)cc1.Nc1ccc(Cl)cc1.O=C([O-])C(=O)[O-].O=C([O-])C(=O)[O-].[H+].[Ru+5]`, the growth inhibition is 18.4% in assay [1]; 20.7% in assay [2]; 13.3% in assay [3]; 27.5% in assay [4]; 26.6% in assay [5]; 34.5% in assay [6].

(Values after PubChem BioAssay (NCI).)
